For 20 compounds, growth inhibition results are on record in PubChem BioAssay (NCI).

Compounds without any hit were thinned out: in the full panel of roughly 79,000, 15% have a hit. A number with no mark means an inactive call. Calls of active or inactive are those of the source. No stated cut-off is given here; in the data, active means growth inhibition above about 70%; inactive means the rest.

The nature of assay [1]: NCI Yeast Anticancer Drug Screen. Data for the rad50 strain (AID 155).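 Further: 0% = growth of vehicle-only cultures of the same strain.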 The conditions noted are these: S. cerevisiae rad50 strain growth inhibition; at 50.0 µM; hits give high values. Summed up: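 DNA repair mutant yeast, compound exposure, growth read-out; inhibition is taken relative to vehicle.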
The nature of assay [2]: NCI Yeast Anticancer Drug Screen. Data for the mec2-1 strain (AID 157). The conditions noted are these: S. cerevisiae mec2-1 strain, at 50.0 µM, hits give high values. In short, it runs like this: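 Cells of the genetically defined mec2-1 yeast strain are incubated with test compound. Inhibition of growth is calculated against vehicle-treated controls.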
Assay [3] is described as follows: NCI Yeast Anticancer Drug Screen. Data for the sgs1 mgt1 strain (AID 161).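 Further: 0% = growth of cultures given vehicle only.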 The conditions noted are these: S. cerevisiae sgs1 mgt1 strain, at 50.0 µM, hits give high values. In short, it runs like this: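 Mutant yeast exposed to compound; growth scored against vehicle-only wells.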
Assay [4] can be described thus: NCI Yeast Anticancer Drug Screen. Data for the cln2 rad14 strain (AID 165).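 Further: 0% = growth equal to vehicle treated cultures.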 The conditions noted are these: S. cerevisiae cln2 rad14 strain, at 50.0 µM, hits give high values. Summed up: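 The screen exposed genetically defined yeast (cln2 rad14) to test compounds and scored growth inhibition relative to vehicle-treated controls.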
Assay [5] can be described thus: NCI Yeast Anticancer Drug Screen. Data for the bub3 strain (AID 167). The conditions noted are these: S. cerevisiae bub3 mutant strain, at 50.0 µM, hits give high values. In short, it runs like this: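 In this screen, a yeast mutant lacking normal mitotic checkpoint function is challenged with compound. Relative growth versus vehicle gives the inhibition value.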
Assay [6] in a line: NCI Yeast Anticancer Drug Screen. Data for the mlh1 rad18 strain (AID 175). Conditions: S. cerevisiae mlh1 rad18 strain growth inhibition; at 50.0 µM; hits give high values. Summed up:
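Compound-treated yeast growth, normalised to vehicle controls. Strain bears defined DNA repair mutations.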

As to `N#Cc1nccc2ccccc12`, the growth inhibition in assay [1] was 12.2%; in assay [2], -13.3%; in assay [3], -13.1%; in assay [4], -29.1%; in assay [5] it was -1.4%; in assay [6], -13.4%.

`CN(C)C(=O)Nc1cccc(OC(=O)NCCCl)c1`: the growth inhibition in assay [1] was 6.55%; in assay [2], 52.5%; in assay [3], 30.7%; in assay [4], 0.9%; in assay [5], 41%; in assay [6], 20.7%.

For `O=C(O)/C=C/C(=O)Nc1ncn[nH]1`, the growth inhibition was -3.55% in assay [1]; -24.7% in assay [2]; -22.9% in assay [3]; 3.2% in assay [4]; -34.9% in assay [5]; -5.4% in assay [6].

For `CCCCCc1cc(O)cc2c1Oc1cc(O)cc(C(=O)CCCC)c1C(=O)O2`, the growth inhibition in assay [1] is 4%; in assay [2] it was -17.2%; in assay [3] it was 8.6%; in assay [4] it was -9.9%; in assay [5] it was -9.4%; in assay [6], -14.2%.

For `NCC(=O)N1CCCC1C(=O)O` (stereo not given), the growth inhibition in assay [1] was -9.8%; in assay [2], -6.3%; in assay [3], -0.7%; in assay [4], -24.4%; in assay [5], 0.05%; in assay [6], -6.2%.

Take `N#C/C(N)=C(/C#N)N=Cc1ccccc1`: the growth inhibition in assay [1] was 15.9%; in assay [2] it was 21.3%; in assay [3] it was 8.4%; in assay [4], -64.4%; in assay [5] it was 7.2%; in assay [6] it was 18.9%.

For `CCN(CC)CC`, the growth inhibition in assay [1] was -8.4%; in assay [2], -6.2%; in assay [3], -21.2%; in assay [4] it was -53.4%; in assay [5], -19%; in assay [6], 19.4%.

With `COc1ccc(C(=O)CC(c2ccccc2)[C@H]2C(c3ccc(OC)cc3)=Nc3c(nc(SC)n(C)c3=O)NC2c2ccccc2)cc1` (stereo not given in full), the growth inhibition is 16.8% in assay [1]; 7.55% in assay [2]; 20.6% in assay [3]; 12.7% in assay [4]; -0.35% in assay [5]; 19.2% in assay [6].

As for `Cc1ccc(S(=O)(=O)/N=C2\CCN(S(=O)(=O)c3ccccc3)N2S(=O)(=O)c2ccc(C)cc2)cc1`, the growth inhibition is 17.6% in assay [1]; 15.5% in assay [2]; 14.3% in assay [3]; 9.85% in assay [4]; 11.8% in assay [5]; 46.5% in assay [6].

Regarding `CCC1CN2C(=N1)c1ccccc1-c1cc([N+](=O)[O-])ccc12` (stereo not given), the growth inhibition in assay [1] was 94% (active); in assay [2], 43%; in assay [3] it was -20.2%; in assay [4], 51.3%; in assay [5] it was 54%; in assay [6] it was 94.2% (active).

`CCc1cccc(NC(=O)c2cc(/C=C/c3ccccc3)[nH]c(=S)n2)c1`: the growth inhibition in assay [1] was -15.9%; in assay [2], -19.4%; in assay [3] it was 6.95%; in assay [4] it was -1.85%; in assay [5] it was -6.85%; in assay [6] it was -12.1%.

As for `CC1=C(C(=O)Nc2ccccc2C)C(c2ccccc2)C(C(=O)Nc2ccccc2C)=C(C)N1`, the growth inhibition in assay [1] is 10.7%; in assay [2], 15.2%; in assay [3], 9.25%; in assay [4], 6.3%; in assay [5], 16.3%; in assay [6] it was 7.1%.

Turning to `CCC(C)OC(=S)S.[Cu+2]` (stereo not given), the growth inhibition in assay [1] was -23.6%; in assay [2] it was 19.4%; in assay [3], -0.85%; in assay [4], -4.8%; in assay [5] it was -76.5%; in assay [6], -44.9%.

On to `CCOC(=O)c1ccc(-n2c(SCC)nc3sc(C)c(C)c3c2=O)cc1`, for which the growth inhibition in assay [1] is -18.9%; in assay [2], -17.8%; in assay [3], -40.5%; in assay [4], -38.5%; in assay [5], -31.8%; in assay [6], -29.3%.

Turning to `ClC(Cl)(Cl)C(c1ccc(Br)cc1)c1ccc(Br)cc1`, the growth inhibition in assay [1] is -18.1%; in assay [2], -29.5%; in assay [3], 1.15%; in assay [4], -43.3%; in assay [5], 16.8%; in assay [6], -0.25%.

`CC1=CC(=O)C(=O)c2ccccc21`: the growth inhibition was -34.9% in assay [1]; -9.65% in assay [2]; -5.5% in assay [3]; 10.4% in assay [4]; -4.4% in assay [5]; -4.9% in assay [6].

Regarding `CN(C)Cc1cc(C(C)(C)C)cc(CN(C)C)c1O`, the growth inhibition in assay [1] was -4%; in assay [2], -6.2%; in assay [3] it was -13%; in assay [4], -20.1%; in assay [5], -36.4%; in assay [6] it was -0.05%.

In the case of `O=C(C[n+]1cccc2cccc(O)c21)c1ccc2ccccc2c1`, the growth inhibition in assay [1] was 6.6%; in assay [2], 7.6%; in assay [3], 18.8%; in assay [4], 26.6%; in assay [5] it was 1.15%; in assay [6], 2.7%.

As to `BrC1=NOC2c3cccc4cccc(c34)C12` (stereo not given), the growth inhibition in assay [1] is 2.4%; in assay [2], 8.95%; in assay [3], 19.6%; in assay [4], 42%; in assay [5], 34%; in assay [6] it was 22.8%.

On to `CN(C)C(=S)SCC(=O)c1ccccc1`, for which the growth inhibition in assay [1] was -23.1%; in assay [2], -27.6%; in assay [3], -16.6%; in assay [4], -20.2%; in assay [5] it was -9.7%; in assay [6], -10.6%.
